The list is not random: actives were taken first. Their share in the collection is about 27%.
CYP2C19 inh = human CYP2C19 inhibition; AID 778; actives 21% (n = 96,000); CYP2C19 Supersomes, luciferin-H EGE luminescence, 30 min; inhibition, % at 5 µM; P33261;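 active means CYP2C19 inhibition above a set limit at 5 µM in the primary screen, cut at about 50% in these data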;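 further: plate controls were negative control wells for no effect and 2.5 mM tranylcypromine positive control for full effect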
Cav3 T inh = inhibitors of human Cav3.2 T-type calcium channel. O95180. Cav3.2-expressing cells, Fluo-4 calcium fluorescence FDSS; stronger effect = lower value. B-score at 10 µM. actives 4% (n = 100,000). AID 449739;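 active means single-dose well whose peak fluorescence ratio is a statistical outlier from its plate by either plate-standardised score or position-corrected B-score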
CYP2C9 act = increases human cytochrome P450 2C9 activity; actives 1.4% (n = 96,000); activation factor at 5 µM; recombinant CYP2C9, luciferin-H conversion, luminescence; stronger effect = higher value; factor 1 = untreated enzyme, 0 = blocked;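 active means activation factor of 2 or more for CYP2C9 at a 5 µM dose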;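 further: 0 = sulfaphenazole-blocked wells and 1 = vehicle-only wells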
Target sequence (P11712 whole entry, looked up): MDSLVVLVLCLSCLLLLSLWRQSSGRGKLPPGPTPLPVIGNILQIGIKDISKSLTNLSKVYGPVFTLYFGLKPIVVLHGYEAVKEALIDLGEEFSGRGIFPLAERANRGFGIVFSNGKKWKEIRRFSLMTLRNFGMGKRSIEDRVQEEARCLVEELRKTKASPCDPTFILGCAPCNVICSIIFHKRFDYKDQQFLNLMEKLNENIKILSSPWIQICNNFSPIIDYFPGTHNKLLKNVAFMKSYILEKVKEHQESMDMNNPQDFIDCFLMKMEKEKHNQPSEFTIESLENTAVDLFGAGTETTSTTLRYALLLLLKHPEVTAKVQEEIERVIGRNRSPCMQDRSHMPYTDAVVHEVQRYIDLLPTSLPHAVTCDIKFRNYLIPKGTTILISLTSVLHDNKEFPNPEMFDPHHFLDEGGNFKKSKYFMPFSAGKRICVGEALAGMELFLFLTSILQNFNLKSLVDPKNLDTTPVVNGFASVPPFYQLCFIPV
CYP2C19 activ = increases human CYP2C19 enzyme activity; recombinant CYP2C19, luciferin-H EGE luminescence; stronger effect = higher value; 0 = fully inhibited enzyme, 1 = untreated enzyme; activation factor at 5 µM; 96,000 tested, under 10 active; AID 1025;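 active means activation factor of at least 2 at 5 µM in the primary screen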;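 further: 0 = wells with 2.5 mM tranylcypromine and 1 = vehicle-only wells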
CYP2C9 inh = inhibitors of human CYP2C9 | CYP2C9 Supersomes, luciferin-H conversion, luminescence | P11712 | actives 20% (n = 96,000) | AID 777 | inhibition, % at 5 µM;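 active means blocking of liver enzyme CYP2C9 beyond about 50% at 5 µM, limit read from the data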
* marks the source's active call; other numbers are inactive results; nt = no result shown.

SMILES | CYP2C19 inh | Cav3 T inh | CYP2C9 act | CYP2C19 activ | CYP2C9 inh
COc1ccc2c(c1)c1ncn(CCCN3CCOCC3)c(=O)c1n2C | 27 | -0.058 | 0.9 | 0.7 | 11
CC(C)Sc1nc2ccccc2n1CC(N)=O | -3 | 0.45 | 1.1 | 1 | -12
COCc1cc(=O)n2[nH]c(C)nc2n1 | 0 | 0.045 | 1.1 | 1 | -10
CC1CCCCC1NC(=O)c1ccc2c(c1)[nH]c(=O)n2C1CCCC1 (stereo not given) | 43 | 1.3 | 0.2 | 0.6 | 76*
CCCN(CCC)S(=O)(=O)c1ccc(C(=O)NCc2ccc3c(c2)OCO3)cc1 | -1 | -0.59 | 1.1 | 1 | -8
CCOC(=O)c1cnc2ccc(C)cc2c1Sc1ccccc1 | 17 | -0.82 | 0.5 | 0.8 | 49
CC(C)(C)NC(=O)CSc1ccc(C(C)(C)C)cc1 | nt | -1.3 | nt | nt | nt
Cc1nc(NC(=O)c2ccccc2)sc1C1(C)CC(c2ccc(OC(F)(F)F)cc2)=NO1 (stereo not given) | nt | -1.4 | nt | nt | nt
c1ccc(CCN2CCN(c3ncnc4c3cnn4-c3ccccc3)CC2)cc1 | 79* | 3 | 0.2 | 0.2 | 78*
CC1CC(=O)c2cn3c(nc2C1)nc1ccccc13 (stereo not given) | -10 | 0.84 | 1 | 1.1 | -4
CCOC(=O)C(NC(=O)c1ccc(Cl)cc1Cl)(Nc1ccc(C)cc1)C(F)(F)F (stereo not given) | 91* | nt | 0.9 | 0.1 | 15
CCOC(=O)CSc1nnc(-c2ccoc2C)n1-c1ccc(OCC)cc1 | 92* | -2.9 | 0.2 | 0.1 | 82*
Cc1csc(-c2cnn(-c3ccccc3)c2NC(=O)c2ccc(C(F)(F)F)cc2)n1 | 19 | -2.8 | 0.9 | 0.8 | 14
CC(CCc1ccccc1)NC(=O)c1cc2sccc2n1C (stereo not given) | 14 | -3 | 0.7 | 0.9 | 28
c1ccc(Cn2cnc3ccccc32)cc1 | nt | 1.6 | nt | nt | nt
CCN(CC)CCOc1c(Br)ccc2c1sc1nc3n(c(=O)c12)CCC3 | 84* | 1.2 | 0.8 | 0.2 | 15
COc1ccc(N(CC(=O)Nc2ccc3c(c2)OCO3)S(=O)(=O)c2ccccc2)c(OC)c1 | 99* | -2.6 | 0 | 0 | 99*
Cc1cc(S(=O)(=O)N2CCN(Cc3ccccc3)CC2)c(C)s1 | 99* | -2 | 0.4 | 0 | 62*
O=C(O)C1C2C=CC(O2)C1C(=O)NCc1ccccc1Br (stereo not given) | 7 | -0.16 | 0.8 | 0.9 | 18
COc1ccccc1CNC(=O)C1COc2ccccc2O1 (stereo not given) | 99* | -0.2 | 1.2 | 0 | -19
CC(=O)N1N=C(c2cccc([N+](=O)[O-])c2)OC1c1ccc(Cl)cc1Cl (stereo not given) | 73* | -3.1 | 0.2 | 0.3 | 78*
O=C(c1ccc(S(=O)(=O)Nc2ccc(F)cc2)cc1)N1CCN(C(=O)c2ccco2)CC1 | 44 | -0.21 | 0.3 | 0.6 | 75*
COc1cccc(CNCc2ccc(SC)cc2)c1OC | 100* | 0.05 | 0.8 | 0 | 16
O=C(O)CCCC(=O)Nc1ccc(Br)cc1 | -9 | -1 | 1 | 1.1 | -3
CCC(CC)C(=O)Nc1cccc(-c2nc3ccccc3o2)c1 | 59* | -0.26 | 0.3 | 0.4 | 66*
SMILES | CYP2C19 inh | Cav3 T inh | CYP2C9 act | CYP2C19 activ | CYP2C9 inh
CCCCCCOC(=O)C(C#N)c1nc2ccccc2nc1N1CCN(CC)CC1 (stereo not given) | 42 | -3 | 0.8 | 0.6 | 20
CCOC(=O)c1cc2sccc2n1CC(=O)N1CCCC1 | 44 | -1.7 | 0.8 | 0.6 | 24
Cc1nn(-c2ccccc2)c(Cl)c1C(=O)OC(C)C(=O)NC(=O)NC1CCCCC1 (stereo not given) | 39 | -2.3 | 0.5 | 0.6 | 55*
Cc1cc(C(=O)CSc2nnc(-c3cccs3)n2Cc2ccccc2)c(C)n1C | 42 | -3.7 | 0.6 | 0.6 | 43
O=c1ccc2cc(S(=O)(=O)N3CCN(c4cc(Cl)ccc4Cl)CC3)ccc2o1 | 74* | -4.3 | 0.1 | 0.3 | 88*
CCC(C)[C@H]1CN=C(N)N1CCc1cccc(F)c1 (stereo not given in full) | nt | -0.75 | nt | nt | nt
CSc1nsc(SC)c1NC(=O)OCCc1ccccn1 | 95* | 0.012 | 0.6 | 0 | 35
COc1ccc(F)cc1CN1CCN(C(=O)CCC(=O)Nc2nnc(C(C)C)s2)CC1 | -7 | -0.62 | 1.1 | 1.1 | -6
CCC(C(=O)Nc1cccc(C(F)(F)F)c1)c1ccccc1 (stereo not given) | 56* | -6.8* | 0.3 | 0.4 | 71*
Cc1cc2c(c(=O)o1)C1(C(=O)N(C)c3ccccc31)C(C#N)=C(N)O2 (stereo not given) | 2 | -0.08 | 0.9 | 1 | 8
COc1ccc(Nc2nc(Nc3ccc(OC)cc3)nc(SC3=NCCS3)n2)cc1 | 59* | -5.9* | 0.4 | 0.4 | 64*
COC(=O)/C(=C(/F)Sc1cc(C)c(O)c(C)c1)C(F)(F)F | 82* | -0.087 | 0.1 | 0.2 | 94*
CCC(C(=O)Nc1cc(C)on1)c1ccccc1 (stereo not given) | 65* | 0.12 | 0.5 | 0.3 | 54*
COC(=O)c1ccccc1NC(=O)C1COc2ccccc2O1 (stereo not given) | 90* | -2.6 | 1.3 | 0.1 | -32
CCCCNC(c1ccccc1)c1ccncc1 (stereo not given) | 70* | 0.97 | 0.6 | 0.3 | 45
CCCOc1ccc(C2C(C(=O)c3ccco3)=C(O)C(=O)N2CCCn2ccnc2)cc1 (stereo not given) | 25 | nt | 0.4 | 0.7 | 61*
Cc1nn(Cc2ccccc2)c(C)c1NC(=O)c1cc(-c2ccco2)on1 | nt | -6.2* | nt | nt | nt
Cc1cc(=O)n2[nH]c(-c3ccc(F)cc3)nc2n1 | 17 | -0.24 | 0.8 | 0.8 | 16
Cn1c(NC(=O)c2ccccc2)c(-c2ccccn2)c(=O)c2ccccc21 | -11 | 0.59 | 0.7 | 1.1 | 28
CC1CCC/C(=N\NC(=S)NCc2ccccc2)C1 (stereo not given) | 82* | -1.6 | 0.1 | 0.2 | 85*
CC(C)(C)c1ccc(OCC(=O)NNC(=O)Cc2cccs2)cc1 | -8 | nt | 1.3 | 1.1 | -26
CC(C)c1nc(SCC(=O)Nc2ccc(N3CCOCC3)cc2)c2ccccc2n1 | nt | -3 | nt | nt | nt
CCn1c(Cc2ccc(OC)cc2)nnc1SCC(=O)Nc1cccc(C(=O)OC)c1 | nt | -1.4 | nt | nt | nt
CCOc1ccc(C(=O)Nc2c(C(N)=O)oc3ccccc23)cc1 | nt | 0.32 | nt | nt | nt
Cc1ccccc1NC(=O)Cc1nnc(SCc2ccc(Cl)c(Cl)c2)n1C | 24 | -2.4 | 0.8 | 0.8 | 18
SMILES | CYP2C19 inh | Cav3 T inh | CYP2C9 act | CYP2C19 activ | CYP2C9 inh
O=C(NCCc1c[nH]c2ccccc12)C(F)(F)F | 30 | 0.58 | 1 | 0.7 | 3
O=C(NCc1ccc(F)cc1)c1cc(S(=O)(=O)N2CCOCC2)ccc1F | 30 | -5.2* | 0.6 | 0.7 | 42
CCCCNC(=O)CC1N=C2c3ccccc3N=C(SCC(=O)Nc3cccc(OC)c3)N2C1=O (stereo not given) | 8 | 0.99 | 0.7 | 0.9 | 32
O=C(CN1CCCCC1)Nc1cccc(Oc2ccccc2)c1 | 77* | -0.16 | 0.1 | 0.2 | 90*
CC1(C)Cc2c(C#N)c(N3CCN(C(=O)c4ccccc4)CC3)nc(Cc3ccccc3)c2CO1 | 48 | -2 | 0 | 0.5 | 98*
COCCn1c(=NC(=O)CSC(C)=O)sc2cc(F)ccc21 | 46 | -8.7* | 0.7 | 0.5 | 28
CCOC(=O)N1CCC(N2Cc3cccc(C(=O)NCc4ccccn4)c3C2=O)CC1 | 74* | 2.2 | 0.1 | 0.3 | 95*
O=C(O)c1cc(/C=N\O)ccc1OCc1ccccc1 | 11 | 2 | 1 | 0.9 | 0
COc1ccc(NS(=O)(=O)c2cccc(C(=O)OCC(=O)Nc3cc(C)on3)c2)cc1 | 10 | -2.4 | 0.3 | 0.9 | 71*
O=C(COC(=O)c1ccncc1)Nc1cccc(Cl)c1 | 78* | -0.46 | 0.1 | 0.2 | 87*
CCCC(OC(=O)CC1Sc2ccccc2NC1=O)C(=O)NCc1ccco1 (stereo not given) | 28 | 0.035 | 0.7 | 0.7 | 33

Screening data as filed in PubChem BioAssay.
